Test results as given in PubChem BioAssay.

biological target: Tumor necrosis factor receptor superfamily member 10B (Homo sapiens) (UniProt O14763); assay: viability loss of caspase-8 NB7 cells with TRAIL – with/without TRAIL, luminescence panel, confirmation (AID 651596); settings: NB7 neuroblastoma + caspase-8, TRAIL sensitization, NB7 Caspase-8, with TRAIL, mean of runs, at 10 µM, stronger effect = higher value
Sequence (O14763 whole entry, looked up): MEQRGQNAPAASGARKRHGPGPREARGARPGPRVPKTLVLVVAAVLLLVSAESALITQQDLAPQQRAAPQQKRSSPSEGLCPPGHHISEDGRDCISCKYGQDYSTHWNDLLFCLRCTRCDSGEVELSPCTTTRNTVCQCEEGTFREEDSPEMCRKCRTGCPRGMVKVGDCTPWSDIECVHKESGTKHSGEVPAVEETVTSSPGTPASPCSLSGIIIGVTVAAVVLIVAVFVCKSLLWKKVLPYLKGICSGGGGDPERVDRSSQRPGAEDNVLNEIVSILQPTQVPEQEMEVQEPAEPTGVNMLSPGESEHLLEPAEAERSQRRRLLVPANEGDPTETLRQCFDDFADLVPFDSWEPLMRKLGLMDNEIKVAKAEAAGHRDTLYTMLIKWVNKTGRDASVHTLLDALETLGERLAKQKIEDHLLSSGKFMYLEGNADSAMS

Row | SMILES | activity [%]
1 | O=C(CCl)N1c2ccccc2SCC1c1ccccc1 (stereo not given) | 99.4
2 | O=C(COC(=O)c1n[nH]c2ccccc12)NC(=O)NC12CC3CC(CC(C3)C1)C2 | 51.5
3 | C(=Cc1nc2ccccc2o1)c1ccc2c(c1)OCO2 | 86.1
4 | O=C1c2cccc3c([N+](=O)[O-])ccc(c23)C(=O)N1c1ccccn1 | 91.4
5 | COc1ccc(/C=C/c2nc3ccccc3c(=O)o2)cc1 | 83.2
6 | Cc1cccc(NS(=O)(=O)c2ccc3c(c2)Cc2cc(S(=O)(=O)Nc4cccc(C)c4C)ccc2-3)c1C | 72.1
7 | CCC(C)c1ccc(-c2cc(C(=O)OCC(=O)Nc3cc(C)on3)c3ccccc3n2)cc1 (stereo not given) | 85.1
8 | O=C(Cn1ncc(Cl)c(Cl)c1=O)Nc1ccc2c(c1)OCO2 | 99.5
9 | Fc1cccc(C2NN=C(c3ccccc3)S2)c1 (stereo not given) | 58.6
10 | CS(=O)(=O)Nc1cccc(NC(=O)C2Cc3c(-c4ccco4)ccnc3O2)c1 (stereo not given) | 35.7
11 | Cc1nc(-c2ccc(C(=O)Nc3ccccc3F)cc2)cs1 | 81.9
12 | N=c1c2c(n(Cc3ccc(Cl)c(Cl)c3)c3c1CCC3)CCCC2 | 80.6
13 | CC(C)(C)C(=O)N1CCc2cc(-c3csc(N)n3)ccc21 | 91.8
14 | O=C(CCN1C(=O)c2ccccc2C1=O)Nc1ccc(-c2nc3ccccc3s2)cc1 | 44.4
15 | O=c1cc(-c2ccccc2)oc2ccc3ccccc3c12 | 92.2
16 | COc1ccc(NC(=O)c2cc(-c3ccncc3)nc3ccc(Br)cc23)cc1OC | 4.8
17 | O=C(Nc1ccccn1)c1ccc2c(c1)OCCO2 | 49.8
18 | CCOc1ccc(/C=C2\CCc3ccccc3C2=O)cc1 | 83.2
19 | O=C(N/N=C/c1cn(-c2ccccc2)nc1-c1cc2ccccc2o1)c1cccnc1 | 61.2
20 | COC(=O)c1ccccc1NC(=O)c1cc(-c2ccc(O)cc2)on1 | 15.1

Row | SMILES | activity [%]
21 | Cc1ccccc1C(=O)O/N=C(\N)c1ccncc1 | 61.6
22 | CC(C)(C)c1ccc(-c2noc(CCC(=O)N3CCOCC3)n2)cc1 | 66.5
23 | Brc1ccc(-c2cn3ccccc3n2)s1 | 52.6
24 | N=c1n(CC(=O)c2ccc(Br)s2)c2ccccc2n1Cc1ccccc1 | 20.9
25 | Cc1ccc(-c2cn3c(=O)cc(C)[nH]c3n2)cc1 | 80.5
26 | c1ccc(-c2cn3c4c(sc3n2)CCCC4)cc1 | 94
27 | Cc1cnc(NC(=O)c2ccc(OCC3CCCO3)cc2)s1 (stereo not given) | 93.3
28 | Cc1cc(NC(=O)c2cc3n(n2)C(C(F)(F)F)CC(c2ccco2)N3)no1 (stereo not given) | -11.1
29 | Cc1ccccc1NC(=O)Cc1nc(COC(=O)c2ccc(S(C)(=O)=O)c([N+](=O)[O-])c2)cs1 | 80.5
30 | Nc1nc2ccccc2n1C(=O)c1ccc(F)cc1 | 91.5
31 | COc1ccc(C2C(C(=O)N3CCC(C)CC3)c3ccccc3C(=O)N2C)cc1 (stereo not given) | 67.2
32 | CCOc1ccc2nc(NC(=O)CN3CCC(n4nnc5cc(C(F)(F)F)ccc54)CC3)sc2c1 | 69
33 | CC(C)(C)C1CCc2sc(C(=O)NNC(=O)CCl)cc2C1 (stereo not given) | 98.8
34 | C#CCSc1nnc(-c2ccc(C)cc2)o1 | 97.6
35 | N#Cc1c(/N=C/c2cccs2)sc2c1CCCCC2 | 65.7
36 | CCOC(=O)COc1ccc(-c2nnc(-c3ccccc3)o2)cc1 | 43.2
37 | Nc1nc(N)c2cc(CNc3ccc(Cl)c(Cl)c3)ccc2n1 | 85.2
38 | O=c1[nH]c2ccccc2nc1/C=C/c1ccc(Cl)cc1 | 64.9
39 | CCOC(=O)CSc1nc2cc(C)ccc2cc1C#N | 39.8
40 | CC(=O)n1cc(N(C(=O)CCl)c2ccc([N+](=O)[O-])cc2)c2ccccc21 | 97.8
